# Laboratory results from PubChem BioAssay (NCATS).
# Several values for one entry are separate records, joined by “and”; a condition that tells them apart may be missing. Identical values can stand only once. Inconclusive results are not listed. Entries that show only a call come without a potency. Some compounds were tested as several samples or in several runs, with calls that do not always agree. Activity calls are given as the source filed them. The call rests on the fitted dose curve; in most records, active means well fitted curve in the direction sought with a large enough effect; inconclusive means small, poorly fitted or top-dose-only effect, or another doubt; inactive means no such curve, though single readings can be large; an effect the other way counts as inactive or inconclusive.
# Key:
# [1] = target: Cytochrome P450 3A7 (Homo sapiens) (UniProt P24462); test: Cytochrome P450 family 3 subfamily A member 7 (CYP3A7) small molecule antagonists: luciferase biochemical qHTS assay (AID 1963596); further: nearly all actives have a fitted effect of over 40% in size
# Cytochrome P450 3A7 (Homo sapiens), sequence (P24462 whole entry, looked up): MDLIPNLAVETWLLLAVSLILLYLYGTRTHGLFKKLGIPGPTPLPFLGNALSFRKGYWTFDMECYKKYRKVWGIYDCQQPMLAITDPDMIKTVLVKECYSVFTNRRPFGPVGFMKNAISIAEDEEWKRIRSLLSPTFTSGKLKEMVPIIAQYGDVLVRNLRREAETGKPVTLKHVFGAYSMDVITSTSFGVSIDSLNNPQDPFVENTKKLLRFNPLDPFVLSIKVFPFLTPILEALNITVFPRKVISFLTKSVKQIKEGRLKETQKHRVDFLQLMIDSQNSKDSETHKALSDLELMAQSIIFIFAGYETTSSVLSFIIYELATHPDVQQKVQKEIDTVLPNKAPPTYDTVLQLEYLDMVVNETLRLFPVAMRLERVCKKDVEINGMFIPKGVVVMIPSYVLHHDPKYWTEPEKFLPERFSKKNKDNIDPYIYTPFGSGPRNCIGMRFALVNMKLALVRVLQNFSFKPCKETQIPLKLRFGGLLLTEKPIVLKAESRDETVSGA
# In short: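 Recombinant CYP3A7 P450-Glo luminescent assay: enzyme-proluciferin substrate mix preincubated with compound 10 min at room temperature, reaction started with NADPH regeneration system for 1 h. Luciferin detected by luminescence; ketoconazole as positive control.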
# [2] = Viability qHTS for spleen associated tyrosine kinase inhibitor (SYKi) naive MV4-11 cells (AID 1963823); further: nearly all actives have a fitted effect of over 40% in size
# In short: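 CellTiter-Glo luminescence, 10 min room-temperature incubation, gave viability. Cells: naive MV4-11 (500/well), treated 72 hr at 37 C, 5% CO2.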
# [3] = Viability qHTS for spleen associated tyrosine kinase inhibitor (SYKi) drug resistant MV4-11 cells (AID 1963824); further: nearly all actives have a fitted effect of over 35% in size
# In short: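 SYK inhibitor-resistant MV4-11 AML cells, 500 per well, added to predispensed compounds and incubated 72 hr at 37 C, 5% CO2. Viability measured by CellTiter-Glo luminescence after 10 min at room temperature.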
# [4] = Quantitative highthroughput screen to assess conditional lethalithy of NOMO1 cells grown in RPMI1640 with untreated serum (RPMI+s) (AID 1963876); further: nearly all actives have a fitted effect of over 35% in size
# In short: (§1)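 Each medium arm—HPLM with 10% dialyzed FBS, or RPMI1640 with 5 mM glucose and 10% untreated or dialyzed FBS—was screened against an 11-point, 3-fold compound titration for 48 h at 37 °C, with CellTiter-Glo luminescence as endpoint.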
# [5] = Quantitative highthroughput screen to assess conditional lethalithy of NOMO1 cells grown in RPMI1640 with dialyzed fetal bovine serum (RPMI+ds) (AID 1963877); further: nearly all actives have a fitted effect of over 30% in size; on Viability: series mostly up to about 46 µM
# In short: as §1
# [6] = Quantitative highthroughput screen to assess conditional lethalithy of P12 Ichikawa cells grown in RPMI1640 with untreated serum (RPMI+s) (AID 1963881); settings: Potency: viability; further: nearly all actives have a fitted effect of over 35% in size; on Viability: series mostly up to about 46 µM
# In short: as §1
# [7] = Cellular viability qHTS for adrenocortical cancer (ACC) cell line SW-13 (AID 1963989); settings: SW-13 ACC cells viability, CellTiter-Glo, 48 h; activity (max response): stronger effect = lower value; further: nearly all actives have a fitted effect of over 65% in size;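 on activity (max response): cells grown in serum-free medium with ITS supplement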
# In short: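 SW-13 cells in ITS-supplemented serum-free DMEM were plated overnight, then exposed for 48 h at 37C to compound titrations (up to 46 uM final). Viability was read by CellTiter-Glo luminescence; four-parameter logistic fits gave IC50 and efficacy.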
# [8] = Cellular viability qHTS for adrenocortical cancer (ACC) cell line NCI-H295R (AID 1963990); further: nearly all actives have a fitted effect of over 60% in size
# In short: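 Luminescent ATP read-out (CellTiter-Glo, 20 min RT) after 48 h drug exposure of NCI-H295R cells; a titration up to 46 uM final. Data normalized to doxorubicin (100% inhibition) and DMSO (0%); 4-parameter fit gives IC50, max response.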
# [9] = Quantitative highthroughput screen to assess conditional lethalithy of NOMO1 cells grown in Human Plasma-Like Medium with dialyzed fetal bovine serum (HPLM+ds) (AID 1963878); further: nearly all actives have a fitted effect of over 35% in size
# In short: as §1
# [10] = Quantitative highthroughput screen to assess conditional lethalithy of P12 Ichikawa cells grown in Human Plasma-Like Medium with dialyzed fetal bovine serum (HPLM+ds) (AID 1963879); settings: Potency: viability; further: nearly all actives have a fitted effect of over 35% in size; on Viability: series mostly up to about 46 µM
# In short: as §1
# [11] = Quantitative highthroughput screen to assess conditional lethalithy of P12 Ichikawa cells grown in RPMI1640 with dialyzed fetal bovine serum (RPMI+ds) (AID 1963880); settings: Potency: P12-Ichikawa viability; further: nearly all actives have a fitted effect of over 35% in size
# In short: as §1
# [12] = Quantitative highthroughput screen to assess conditional lethalithy of SEM cells grown in Human Plasma-Like Medium with dialyzed fetal bovine serum (HPLM+ds) (AID 1963882); further: nearly all actives have a fitted effect of over 35% in size; on Viability: series mostly up to about 46 µM
# In short: as §1
# [13] = Quantitative highthroughput screen to assess conditional lethalithy of SEM cells grown in RPMI1640 with unreated serum (RPMI+s) (AID 1963883); further: nearly all actives have a fitted effect of over 35% in size
# In short: as §1
# [14] = Quantitative highthroughput screen to assess conditional lethalithy of SEM cells grown in RPMI1640 with dialyzed fetal bovine serum (RPMI+ds) (AID 1963884); further: nearly all actives have a fitted effect of over 35% in size; on Viability: series mostly up to about 46 µM
# In short: as §1
# Potency means the concentration at half of the fitted maximal effect.
Compound,Potency [1],Potency [2],Potency [3],Potency [4],Potency [5],Potency [6],activity (max response) [7],Potency [8],Potency [9],Potency [10],Potency [11],Potency [12],Potency [13],Potency [14],Potency [7]
CCn1cc(C(=O)O)c(=O)c2cc(F)c(N3CCNCC3)cc21,inactive,inactive,inactive,inactive,inactive,3.32 µM (active),-6.7% (inactive) and -21.8% (inactive),inactive,,,,,,,
Cc1coc2c1C(=O)C(=O)c1c-2ccc2c1CCCC2(C)C,inactive,1.86 µM (active),1.86 µM (active),inactive,,inactive,2.82% (inactive),,inactive,inactive,inactive,inactive,inactive,inactive,
O=C(C1CC1)N1CC[C@@H](Cc2n[nH]c(=O)n2-c2ccc(-c3ccc4occc4c3)cc2)C1,0.536 µM (active),inactive,18.6 µM (active),inactive,inactive,inactive,,,inactive,,inactive,,,,
COc1nc(N)nc2c1ncn2[C@@H]1O[C@H](CO)[C@@H](O)[C@@H]1O,inactive,inactive,inactive,inactive,inactive,inactive,-9.37% (inactive),inactive,,inactive,inactive,inactive,,inactive,
Oc1c(Cl)cc(Cl)c2cccnc12,inactive,5.25 µM (active),8.33 µM (active),inactive,,,,,inactive,,,16.6 µM (active),18.7 µM (active),18.7 µM (active),3.55 µM (active)
Cc1nc2c([nH]1)CCN(C(=O)c1ccc(NC(=O)c3ccccc3-c3ccccc3)cc1)c1ccccc1-2,inactive,18.4 µM (active),13.2 µM (active),inactive,inactive,inactive,-19.1% (inactive),inactive,inactive,,inactive,inactive,inactive,inactive,
O=C(Nc1cccnn1)N1CCC(=Cc2cccc(Oc3ccc(C(F)(F)F)cn3)c2)CC1,inactive,7.42 µM (active),10.3 µM (active) and 6.61 µM (active),inactive,inactive,inactive,,15.8 µM (active),,inactive,inactive,inactive,inactive,,
CC(C)(Sc1cc(C(C)(C)C)c(O)c(C(C)(C)C)c1)Sc1cc(C(C)(C)C)c(O)c(C(C)(C)C)c1,inactive,inactive,inactive,inactive,inactive,inactive,7.94% (inactive) and -9.47% (inactive),inactive,,inactive,inactive,inactive,inactive,inactive,
CCn1cc(C(=O)O)c(=O)c2ccc(C)nc21,inactive,inactive,inactive,,inactive,inactive,13.9% (inactive),inactive,,inactive,inactive,inactive,,5.9 µM (active),
Cc1nnc(NS(=O)(=O)c2ccc(N)cc2)s1,inactive,inactive,inactive,,5.26 µM (active),8.33 µM (active),,inactive,,7.43 µM (active),13.2 µM (active),inactive,9.35 µM (active),inactive,
Nc1ccn([C@H]2CC[C@@H](CO)O2)c(=O)n1,inactive,inactive,inactive,,,,0.291% (inactive),inactive,23.5 µM (active),,,,,7.43 µM (active),
Fc1cc(-c2cccc3ncc(-c4cnn(C5CCNCC5)c4)nc23)cc(F)c1CN1CCOCC1,inactive,259 nM (active) and 372 nM (active),731 nM (active) and 833 nM (active),8.33 µM (active),,,,6.31 µM (active),,,16.6 µM (active),4.69 µM (active),2.64 µM (active),,25.1 µM (active)
COc1cccc2c1CCCC2CCCN1CCN(C2CCCCC2)CC1 (centres undefined),inactive,16.6 µM (active),10.5 µM (active),20.9 µM (active),,,,,,,18.7 µM (active),,,,
CCCC(CCC)C(=O)O,inactive,inactive,inactive,inactive,,,6.17% (inactive) and -13.6% (inactive),inactive,,inactive,inactive,inactive,inactive,inactive,
CCC[C@@H]1C[C@@H](C(=O)N[C@@H]([C@H]2O[C@H](SC)[C@H](O)[C@@H](O)[C@H]2O)[C@@H](C)O)N(C)C1,inactive,inactive,inactive,inactive,,,,inactive,,inactive,inactive,inactive,inactive,inactive,
Cn1c(NCCN(CCO)CCCc2ccc([N+](=O)[O-])cc2)cc(=O)n(C)c1=O,inactive,inactive,inactive,inactive,,,5.91% (inactive) and 4.46% (inactive),inactive,,,,,,,
CCN1CCCC1CNC(=O)c1cc(S(=O)(=O)CC)c(N)cc1OC (centres undefined),inactive,inactive,inactive,,,inactive,7.57% (inactive) and -4.85% (inactive),inactive,,inactive,inactive,inactive,inactive,inactive,

Compound,Potency [1],Potency [2],Potency [3],Potency [4],Potency [5],Potency [6],activity (max response) [7],Potency [8],Potency [9],Potency [10],Potency [11],Potency [12],Potency [13],Potency [14],Potency [7]
c1ccc([C@H]2CN3CCSC3=N2)cc1,inactive,inactive,inactive,inactive,,inactive,-16.6% (inactive) and 4.55% (inactive),inactive,,inactive,inactive,inactive,,inactive,
COc1cc(Nc2c(C#N)cnc3cc(OCCCN4CCN(C)CC4)c(OC)cc23)c(Cl)cc1Cl,15.5 µM (active),944 nM (active) and 1.3 µM (active) and 1.18 µM (active),944 nM (active) and 1.16 µM (active) and 590 nM (active),,8.33 µM (active),4.69 µM (active),,4.61 µM (active) and 3.55 µM (active),3.72 µM (active),3.72 µM (active),5.26 µM (active),1.66 µM (active),1.87 µM (active),2.35 µM (active),4.61 µM (active) and 2 µM (active)
CN(C)CCOC(c1ccccc1)c1ccccc1,inactive,inactive,inactive,,,inactive,0.185% (inactive) and 9.44% (inactive),inactive,inactive,,,inactive,inactive,inactive,
CC(C)CC(=O)Nc1n[nH]c2c1CN(C(=O)C1CCN(C)CC1)C2(C)C,inactive,206 nM (active) and 417 nM (active),259 nM (active) and 468 nM (active),,5.9 µM (active),4.18 µM (active),,,6.62 µM (active),,4.69 µM (active),2.64 µM (active),1.05 µM (active),4.69 µM (active),3.98 µM (active)
CN(C)C(=O)COC(=O)Cc1ccc(OC(=O)c2ccc(N=C(N)N)cc2)cc1,inactive,inactive,inactive and 7.42 µM (active),,,,3.47% (inactive) and -2% (inactive),inactive,20.9 µM (active),,,,,,
CCCCOc1c(C(=O)c2c(F)cc(C)cc2F)cnc2n[nH]cc12,inactive,651 nM (active) and 1.32 µM (active),461 nM (active) and 468 nM (active),inactive,,inactive,-11.6% (inactive),,,inactive,inactive,,,,
COC(=O)c1ccc2c(C(=Nc3ccc(N(C)C(=O)CN4CCN(C)CC4)cc3)c3ccccc3)c(O)[nH]c2c1,inactive,32.6 nM (active) and 37.2 nM (active),58 nM (active) and 66.1 nM (active),,inactive,inactive,,10 µM (active),inactive,,inactive,,,,7.08 µM (active)
COc1cc2c(c(OC)c1OC)-c1ccc(OC)c(=O)cc1[C@@H](NC(C)=O)CC2,inactive,23.7 nM (active) and 18.6 nM (active),16.8 nM (active) and 14.8 nM (active),inactive,,,,92 nM (active) and 100 nM (active),,,,,inactive,inactive,25.9 nM (active) and 35.5 nM (active)
Cc1[nH]c(=O)c(C#N)cc1-c1ccncc1,inactive,inactive,inactive,,,,14.7% (inactive) and 1.4% (inactive) and -7.07% (inactive),inactive,inactive,,,inactive,inactive,inactive,
Nc1nc2c(ncn2COCCO)c(=O)[nH]1,inactive,inactive,inactive,inactive,,inactive,1.46% (inactive) and 4.77% (inactive),inactive,,inactive,inactive,,,,
NCCOc1cc(C(=O)Nc2cc(OCCN)c3ccccc3n2)nc(C(=O)Nc2cc(OCCN)c3ccccc3n2)c1,inactive,1.3 µM (active) and 1.66 µM (active),2.59 µM (active) and 3.72 µM (active),,,,,,inactive,,,,,,
Cc1nc2ccc(CN(C)c3ccc(C(=O)N[C@@H](CCC(=O)O)C(=O)O)s3)cc2c(=O)[nH]1,inactive,0.0066 µM (active),0.0074 µM (active),0.418 µM (active),,,,inactive,,,,,inactive,,
CC1(C)[C@H](C(=O)O)N2C(=O)C[C@H]2S1(=O)=O,inactive,inactive,inactive,8.33 µM (active),,inactive,,inactive,,inactive,inactive,inactive,,inactive,
Cn1c(=O)c2c(ncn2CC(O)CO)n(C)c1=O (centres undefined),inactive,inactive,inactive,,,inactive,9.53% (inactive) and 9.36% (inactive),inactive,inactive,inactive,inactive,inactive,inactive,inactive,
Cc1cn([C@@H]2O[C@H](CO)[C@@H](O)[C@H]2F)c(=O)[nH]c1=O,inactive,inactive,inactive,,,,7.23% (inactive),inactive,inactive,inactive,,inactive,inactive,inactive,
CC(C)NCC(O)COc1ccc(CCOCC2CC2)cc1 (centres undefined),inactive,inactive,inactive,,,inactive,-8.57% (inactive),inactive,16.6 µM (active),inactive,inactive,inactive,inactive,,
